Records with an inconclusive call do not appear. Active and inactive are the calls of the source. The call rests on the fitted dose curve; in most records, active means well fitted curve in the direction sought with a large enough effect; inconclusive means small, poorly fitted or top-dose-only effect, or another doubt; inactive means no such curve, though single readings can be large; an effect the other way counts as inactive or inconclusive.
Columns and labels:
[1] = target: Calcium and integrin-binding protein 1 (Homo sapiens) (UniProt Q99828); test: Primary qHTS for Identification of Calcium Integrin Binding Protein 1 (CIB1) Competitor (AID 1508620);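 further: GST tagged CIB1 binding a fluorescein labelled alphaIIb integrin peptide tracer; top concentration of the series differs between compounds; on the % scale 0 is the no-effect control and ±100 the full control effect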
In short: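 CIB1-GST (1 uM final) and compound incubated 15 min at room temperature before adding FITC-alphaIIb peptide tracer (100 nM final). Competition for binding read by fluorescence polarization (ex 480, em 540) after another 15 min at room temperature.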

[2] = target: Glutathione peroxidase 1 (Homo sapiens) (UniProt P07203); test: Primary qHTS Assay for Inhibitors of Recombinant Selenoprotein Glutathione Peroxidase 1 (GPX1) (AID 1845191); further: nearly all actives have a fitted effect of over 65% in size
In short: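 10 nM GPX1 + cpd, 30 min RT; start w/ 1 mM GSH, 0.5 mM cumene hydroperoxide, 0.5 mM NADPH, 100 nM GR, 0.01% BSA; buffer 50 mM Tris-HCl pH 7.5, 2 mM EDTA, 150 mM NaCl; Fl 340/450, 0 & 15 min.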

[3] = target: Phospholipid hydroperoxide glutathione peroxidase GPX4 (Homo sapiens) (UniProt P36969); test: Primary qHTS Assay for Inhibitors of Recombinant Selenoprotein Glutathione Peroxidase 4 (GPX4) (AID 1845192); details: outcome: dose series up to 50 µM unless noted; further: nearly all actives have a fitted effect of over 65% in size; on activity change, negative = inhibition: on the % scale 0 is the no-effect control and ±100 the full control effect
In short: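 NADPH consumption, followed by fluorescence at 340/450 nm between 0 and 15 min, reports GPX4 activity via coupled glutathione reductase (100 nM). Enzyme 200 nM was pre-exposed to compound 30 min; 0.5 mM cumene hydroperoxide and 1 mM GSH served as substrates.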

[4] = test system: Zika virus NS2B-NS3 protease (unlinked complex); test: Primary screen GU Rhodamine qHTS for Zika virus inhibitors: Unlinked NS2B-NS3 protease assay (AID 1347159); further: on the % scale 0 is the no-effect control and ±100 the full control effect; nearly all actives have a fitted effect of over 60% in size
In short: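 A qHTS format was used, with compound concentrations ranging up to 114 microM. Each compound was preincubated with 25 nM NS2B-NS3 protease, and the substrate was then added at 1.5 microM. Curves were fitted with a 4-parameter Hill model.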

[5] = test system: Zika virus NS2B-NS3 protease (linked construct); test: Primary screen NINDS Rhodamine qHTS for Zika virus inhibitors (AID 1347160); further: nearly all actives have a fitted effect of over 55% in size; on activity change, negative = inhibition: on the % scale 0 is the no-effect control and ±100 the full control effect
In short: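 Kinetic fluorescence (Ex 480 nm, Em 540 nm) over 15 min with 1.5 microM Rhodamine110 peptide and 25 nM linked protease.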

[6] = Primary qHTS for inhibitors of nuclear receptor binding SET domain protein 2 (NSD2) in an isogenic RCH-ACV NSD2 p.E1099K mutant (9B) (AID 1645876); further: nearly all actives have a fitted effect of over 70% in size; further: potency means the concentration at half of the fitted maximal effect
[7] = Primary qHTS for inhibitors of nuclear receptor binding SET domain protein 2 (NSD2) in an RCH-ACV wild type WT cells (2C) (AID 1645877); further: nearly all actives have a fitted effect of over 70% in size; further: potency means the concentration at half of the fitted maximal effect
[8] = target: Luciferin 4-monooxygenase (Photinus pyralis) (UniProt P08659); test: Primary firefly luciferase (FLuc) qHTS assay for identification of artifact compounds. (AID 1845220); further: nearly all actives have a fitted effect of over 60% in size;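 on activity change, negative = inhibition: plate controls were DMSO vehicle for no effect and no enzyme for full effect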
In short: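 Compounds sat 15 min at room temperature with 10 uM luciferin and 10 uM ATP (pH 7.6 Tris acetate). Firefly luciferase (10 nM final) was then added, and luminescence was read 5 min later. Data normalized to no-enzyme and DMSO controls were Hill-fitted.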

[9] = test system: Nanoluciferase (engineered Oplophorus gracilirostris luciferase); test: Primary Nanoluciferase (NLuc) qHTS assay for identification of artifact compounds. (AID 1845222);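 further: 0% = DMSO and -100% = no enzyme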
In short: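 Luminescence from secreted NLuc (filtered, 1:55-diluted S16 cell medium) read 5 min after Nano-Glo substrate; compounds preincubated 15 min, RT. Hill fits of inhibition normalized to DMSO and no-enzyme.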

[10] = Primary redox qHTS assay for identification of artifact compounds. (AID 1845223);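 further: 0% = DMSO and 100% = reference compound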
In short: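 Amplex Red (25 uM) and HRP (250 mU/mL) in HBSS, with compounds for 15 min, then 250 uM DTT for 30 min, room temperature, dark. Fluorescence 525/598 nm read; normalized to DMSO and 10 uM DA3003; Hill fit.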

Es-2 = test: Primary qHTS to identify gynecologic anti-cancer compounds using libraries of approved drugs and bioactive compounds (AID 1345084); details: Gynecologic cancer cell panel viability, ATPlite luminescence, 48 h; series mostly up to 57.5 µM; further: nearly all actives have a fitted effect of over 55% in size; further: potency means the concentration at half of the fitted maximal effect; on activity change, negative = cytotoxicity: on the % scale 0 is the no-effect control and ±100 the full control effect
In short: (§1)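 Five-point cytotoxicity, 48 h drug exposure at 37 C, 5% CO2, on cells seeded 16 h beforehand. ATP content read by ATPlite luminescence.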

C33A = test: as above; details: Gynecologic cancer cell panel viability, ATPlite luminescence, 48 h; series mostly up to 57.5 µM
In short: as §1

CASKI = test: as above; details: Gynecologic cancer cell panel viability, ATPlite luminescence, 48 h; series mostly up to 57.5 µM
In short: as §1

HeLa = test: as above; details: Gynecologic cancer cell panel viability, ATPlite luminescence, 48 h; series mostly up to 57.5 µM
In short: as §1

Hek293T = test: as above; details: Gynecologic cancer cell panel viability, ATPlite luminescence, 48 h, control line for the selectivity index; series mostly up to 57.5 µM
In short: as §1

JEG-3 = test: as above; details: Gynecologic cancer cell panel viability, ATPlite luminescence, 48 h; series mostly up to 57.5 µM
In short: as §1

OV90 = test: as above; details: Gynecologic cancer cell panel viability, ATPlite luminescence, 48 h; series mostly up to 57.5 µM
In short: as §1

PA-1 = test: as above; details: Gynecologic cancer cell panel viability, ATPlite luminescence, 48 h; series mostly up to 57.5 µM
In short: as §1

Tov-21-G = test: as above; details: Gynecologic cancer cell panel viability, ATPlite luminescence, 48 h; series mostly up to 57.5 µM
In short: as §1

Tov112D = test: as above; details: Gynecologic cancer cell panel viability, ATPlite luminescence, 48 h; series mostly up to 57.5 µM
In short: as §1

Chain of Calcium and integrin-binding protein 1 (Homo sapiens) (Q99828 whole entry, looked up): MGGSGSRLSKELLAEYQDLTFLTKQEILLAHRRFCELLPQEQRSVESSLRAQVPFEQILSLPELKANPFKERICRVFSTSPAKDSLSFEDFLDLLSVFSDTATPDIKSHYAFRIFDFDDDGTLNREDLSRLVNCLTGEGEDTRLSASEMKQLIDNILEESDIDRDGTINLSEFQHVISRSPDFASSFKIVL
Chain of Glutathione peroxidase 1 (Homo sapiens) (P07203 whole entry, looked up): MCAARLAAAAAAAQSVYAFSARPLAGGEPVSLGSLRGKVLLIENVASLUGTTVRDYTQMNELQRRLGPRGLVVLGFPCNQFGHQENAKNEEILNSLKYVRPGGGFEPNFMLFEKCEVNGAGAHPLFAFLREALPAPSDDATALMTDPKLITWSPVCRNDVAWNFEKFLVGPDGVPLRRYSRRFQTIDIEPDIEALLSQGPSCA
Chain of Phospholipid hydroperoxide glutathione peroxidase GPX4 (Homo sapiens) (P36969 whole entry, looked up): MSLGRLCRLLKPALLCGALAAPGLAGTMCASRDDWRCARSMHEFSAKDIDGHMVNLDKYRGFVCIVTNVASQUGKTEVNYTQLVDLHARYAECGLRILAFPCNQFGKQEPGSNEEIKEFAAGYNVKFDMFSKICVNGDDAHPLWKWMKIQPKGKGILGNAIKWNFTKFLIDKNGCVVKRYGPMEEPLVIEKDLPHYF

Cc1nc2ccc(C(=O)N3CCC4(CC3)CC(=O)c3c(cnn3C(C)C)C4)cc2[nH]1
inactive: outcome [1] | Potency [2] | Potency [3]

COc1cc(N2CCOCC2)ccc1Nc1ncc(F)c(Nc2ccccc2NS(C)(=O)=O)n1
active: Potency [6] 8.17 µM | Potency [7] 8.17 µM
inactive: Potency [4] | Potency [5] | outcome [1] | Potency [2] | Potency [3] | Potency [8] | Potency [9] | Potency [10] | Potency (Es-2)

CCNC(=O)[C@@H]1CCCN1C(=O)[C@H](CCCN=C(N)N)NC(=O)[C@H](CC(C)C)NC(=O)[C@@H](CC(C)C)NC(=O)[C@H](Cc1ccc(O)cc1)NC(=O)[C@H](CO)NC(=O)[C@H](Cc1c[nH]c2ccccc12)NC(=O)[C@H](Cc1cnc[nH]1)NC(=O)[C@@H]1CCC(=O)N1
inactive: Potency [4] | Potency [5] | Potency [6] | Potency [7] | Potency [3] | Potency [8] | Potency [9] | Potency (C33A) | Potency (CASKI) | Potency (Es-2) | Potency (HeLa) | Potency (Hek293T) | Potency (JEG-3) | Potency (OV90) | Potency (PA-1) | Potency (Tov-21-G) | Potency (Tov112D)

CCCCn1ccc(N2CCC(c3ccccc3)CC2)c(Cl)c1=O
inactive: Potency [5] | outcome [1] | Potency [2] | Potency [3] | Potency [9] | Potency [10]
active: Potency [6] 23 µM | Potency [7] 18.3 µM | Potency (Es-2) 28.2 µM | Potency (Hek293T) 31.6 µM | Potency (PA-1) 25.1 µM | Potency (Tov-21-G) 28.2 µM

CNCc1ccc(C)c(NC(=O)c2ccc(Nc3nc(-c4ccccc4)c4ccccc4n3)cc2)c1
active: Potency [6] 7.42 µM | Potency [7] 7.42 µM
inactive: Potency [4] | Potency [5] | outcome [1] | Potency [2] | Potency [3] | Potency [8] | Potency [9] | Potency [10] | Potency (C33A) | Potency (CASKI) | Potency (Es-2) | Potency (HeLa) | Potency (Hek293T) | Potency (JEG-3) | Potency (OV90) | Potency (Tov-21-G) | Potency (Tov112D)

CC(=O)N1CCN([C@H]2CCN(C(=O)N(C)[C@H](C)c3cc(C(F)(F)F)cc(C(F)(F)F)c3)[C@@H](c3ccc(F)cc3C)C2)CC1
inactive: Potency [4] | Potency [5] | Potency [2] | Potency [3] | Potency [8] | Potency [9] | Potency (C33A) | Potency (CASKI) | Potency (Es-2) | Potency (HeLa) | Potency (Hek293T) | Potency (JEG-3) | Potency (OV90) | Potency (PA-1) | Potency (Tov-21-G) | Potency (Tov112D)
active: Potency [7] 14.5 µM

C=C1[C@@H](C2=CC(=O)OC2)CC[C@@]2(O)[C@@H]1CC1[C@H]2CC[C@@H]2C[C@@H](O[C@H]3O[C@@H](C)[C@@H](O[C@@H]4O[C@H](CO[C@@H]5O[C@H](CO)[C@@H](O)[C@H](O)[C@H]5O)[C@@H](O)[C@H](O)[C@H]4O)[C@H](OC)[C@H]3O)CC[C@]12C (stereo partly specified)
active: Potency [6] 1.94 µM | Potency (C33A) 3.55 µM | Potency (Tov-21-G) 3.16 µM | Potency (Tov112D) 2.24 µM
inactive: Potency [5] | outcome [1] | Potency [3] | activity change, negative = inhibition [8] 0.528% [at 11.6 µM] | activity, negative = inhibition [9] -0.15% [at 11.6 µM] | activity change, negative = cytotoxicity (CASKI) -6.72% [at 11.6 µM] | activity change, negative = cytotoxicity (OV90) -0.0855% [at 11.6 µM]

CN[C@@H]1[C@@H](O)[C@@H](O[C@@H]2[C@@H](O)[C@H](O[C@H]3O[C@@H]([C@@H](C)NC)CC[C@H]3N)[C@@H](N)C[C@H]2N)OC[C@]1(C)O
inactive: Potency [5] | Potency [6] | Potency [7] | Potency [3] | Potency [8] | Potency [9] | Potency (C33A) | Potency (CASKI) | Potency (Es-2) | Potency (HeLa) | Potency (Hek293T) | Potency (JEG-3) | Potency (OV90) | Potency (PA-1) | Potency (Tov-21-G) | Potency (Tov112D)

Reference: PubChem BioAssay (NCATS)
